Measured values: publication PMC4552634, “A New Set of Chemical Starting Points with Plasmodium falciparum Transmission-Blocking Potential for Antimalarial Drug Discovery” (PLoS ONE, 2015)
Like-named read-outs stand apart in the source and are kept apart here. Out of some 13,000 compounds screened, about 3,200 (25%) showed an effect of 50% or more. The list shows a part of the results.

Test system: P. falciparum stage V gametocytes
Parameters: BacTiter-Glo ATP luminescence viability of purified stage V gametocytes in 384-well plates, per cent inhibition versus DMSO
Conditions: 48 h, 5 µM, inhibitor

| SMILES | % Inhibition | % Inhibition (% Inhibition) |
| --- | --- | --- |
| N#Cc1cccc(NC(=O)Nc2cccc(-c3cccc(-c4nc5ccc(F)cc5[nH]4)c3)c2)c1 [TCMDC-133197] | -38% |  |
| O=C(c1ccc([N+](=O)[O-])o1)N1CCN(c2nc3c(Cl)cccc3s2)CC1 [TCMDC-124316] | 86.16% |  |
| COc1ccc(C(=O)Nc2nonc2-c2ccc(OC)c(OC)c2)cc1Cl [TCMDC-125400] | 30.18% |  |
| COc1cccc(Nc2nc(Nc3cccc(C#N)c3)cc(C(F)(F)F)n2)c1 [TCMDC-133462] | -24.01% |  |
| c1cncc(Oc2ccc(Nc3ccnc4cc(-c5cccc(CN6CCCCC6)c5)ccc34)cc2)c1 [TCMDC-138491] | 61.6% |  |
| COc1cccc(C(=O)Nc2ccc(Nc3nc(C)cc(N(C)C)n3)cc2)c1OC [TCMDC-124719] | 58.09% |  |
| Oc1ccc(CN2CCC(N3CCN(CCc4ccccc4)CC3)C(O)C2)cc1Cl (stereo not drawn) [TCMDC-124627] | 21.13% |  |
| CC1CCN(Cc2c(O)ccc3c(CN4CCC(C)CC4)c(O)ccc23)CC1 [TCMDC-137584] | -14.01% |  |
| COc1ccc2[nH]c(C(=O)Nc3ccc4nc(-c5ccccc5)[nH]c4c3)cc2c1 [TCMDC-134305] | -25.97% |  |
| COc1ccc(-c2ccc(CNCc3ccsc3)cc2)cc1S(=O)(=O)NCCN1CCCC1 [TCMDC-132283] | 107.3% |  |
| O=C(Nc1ccc(N2CCCN(Cc3cccc(F)c3)CC2)cc1)c1cccs1 [TCMDC-135012] | -8.127% |  |
| NCCNS(=O)(=O)c1ccc(-c2ccnc3[nH]c(-c4ccncc4)cc23)cc1 [TCMDC-133364] | 20.68% |  |
| CC(Oc1ccc(Cl)cc1)C(=O)N(C)C1CCN(CCCCCNC(=O)/C=C/c2ccc(Cl)c(Cl)c2)CC1 (stereo not drawn) [TCMDC-139989] | -40.26% |  |
| CC1CC(C)CN(CC(O)CNC(=O)Nc2ccc(Br)cc2)C1 (stereo not drawn) [TCMDC-134636] | 5.991% |  |
| O=C(NC1CCC(CN2CCC(c3c[nH]c4ccccc34)CC2)CC1)c1cc2ccccc2s1 (stereo not drawn) [TCMDC-139710] |  | -31.58% |
| O=C(Nc1ccc(Cl)c(Cl)c1)C1CCC(=O)N1[C@@H](Cc1ccccc1)C(=O)NCCc1ccc(Cl)cc1 (stereo partly drawn) [TCMDC-141411] | 6.201% |  |
| O=C(N[C@@H](Cc1cc(F)cc(F)c1)[C@H](O)CNCc1cccc(C(F)(F)F)c1)c1cc(C2CCCC2)cc(N2CCCC2=O)c1 [TCMDC-134677] | 4.624% |  |
| COc1ccc(CN(C)CCCOc2ccc(NC(=O)C=Cc3ccc(C(C)(C)C)cc3)cc2)cc1OC [TCMDC-138277] | -85.5% |  |
| O=C(Nc1ccc(I)cc1)N1CCc2sccc2C1CN1CCCCC1 (stereo not drawn) [TCMDC-136648] | -39.22% |  |
| Fc1ccc2[nH]c(-c3cccc(-c4ccc(CNCCN5CCNCC5)cc4)c3)nc2c1 [TCMDC-132863] | 90.56% |  |
| CCc1ccc(CN(Cc2ccc(C)cc2)Cc2ccc(NC(C)=O)cc2)cc1 [TCMDC-140034] | 13.22% |  |
| Cc1ccccc1C1CCN(C2CCC(NC(=O)/C=C/c3cccc(Cl)c3Cl)CC2)CC1 (stereo not drawn) [TCMDC-133519] | -94.66% |  |

| SMILES | % Inhibition | % Inhibition (% Inhibition) |
| --- | --- | --- |
| C[C@H](Cc1ccc(C[C@@H](C)NCC(O)c2cc(Cl)c(N)c(Cl)c2)cc1)NCC(O)c1cc(Cl)c(N)c(Cl)c1 (stereo partly drawn) [TCMDC-131548] | 39.43% |  |
| CN1CCN(c2ccnc3ccc(NC(=O)Nc4ccc(Cl)c(Cl)c4)cc23)CC1 [TCMDC-139321] | 12.28% |  |
| O=C(NC1CCC(N2CCC(c3ccccc3C(F)(F)F)CC2)CC1)c1cc2ccccc2[nH]1 (stereo not drawn) [TCMDC-132895] | -39.86% |  |
| O=C(NC1CCC(CN2CCC(c3c[nH]c4ccccc34)CC2)CC1)c1cc2ccccc2s1 (stereo not drawn) [TCMDC-139722] |  | 56.81% |
| COc1ccc(Nc2ncc3c(-c4cccc(NC(=O)Cc5cccnc5)c4)c[nH]c3n2)cc1OC [TCMDC-135285] | -50.17% |  |
| CCC(C)C#Cc1c(C)nc(N)nc1N (stereo not drawn) [TCMDC-137729] | -55.19% |  |
| Cc1cccc2[nH]c(-c3ccc(-c4cccc(NC(=O)CCc5cnc[nH]5)c4)cc3)nc12 [TCMDC-132153] | 72.28% |  |
| CCCCOc1ccc(C(=O)C(CCC(CNC(C)(C)C)C(=O)c2ccc(OCCCC)cc2)CNC(C)(C)C)cc1 (stereo not drawn) [TCMDC-124120] | 110.6% |  |
| O=C(NC1CCCc2ccccc21)C1CCCN(C(=O)c2ccc(O)c(-c3ccc(Cl)c(Cl)c3)c2)C1 (stereo not drawn) [TCMDC-140890] | 19.76% |  |
| Brc1ccsc1-c1nc(NC2CCN(Cc3ccccc3)CC2)no1 [TCMDC-134188] | 10.75% |  |
| O=C(N[C@@H](Cc1ccccc1)C(=O)NC1CCCCC1)c1ccc(O)c(-c2ccc(Cl)c(Cl)c2)c1 [TCMDC-140824] | 35.45% |  |
| COc1cc2[nH]c(-c3ccc(O)cc3)c(C)c(=O)c2c(OC)c1OC [TCMDC-137449] | 59.36% |  |
| Cc1cc(Nc2ccc(Cl)cc2)n2nc(C(F)(F)F)nc2n1 [TCMDC-123826] | -17.3% |  |
| CO/C(=C\C=C\c1cc2cc(Cl)c(Cl)cc2[nH]1)C(=O)NCCCN1CCN(c2cccc(CCO)c2)CC1 [TCMDC-139549] | -37.75% |  |
| COc1cccc2cc(C(=O)N[C@@H](CC(C)C)C(=O)NC(/C=N/NC(=O)c3ccccc3)CCc3ccccc3)oc12 (stereo partly drawn) [TCMDC-135434] | -2.183% |  |
| CNC(=O)NC1=NC(C)(C)N(OCCCOc2cc(Cl)c(Cl)cc2Cl)C(N)=N1 [TCMDC-131701] | 9.937% |  |
| CC(C)C[C@H](NC(=O)c1ccc(OCCN2CCOCC2)cc1)C(=O)NC(/C=N/N1CCCC1=O)C(C)C (stereo partly drawn) [TCMDC-136276] | 20.05% |  |
| COc1ccccc1CNC(=O)c1cc(OC)c(OC)cc1NC(=O)c1cccs1 [TCMDC-125022] | 22.04% |  |
| CC(C)Sc1nc2c(c(=O)n1CCc1ccccc1)C1(CCCCC1)Cc1ccccc1-2 [TCMDC-123894] | -24.8% |  |
| COc1ccc2nccc([C@@H](O)CN3CCC(NC/C=C/c4cccnc4)CC3)c2c1 [TCMDC-140747] | -1.69% |  |
| Cc1ccc(NC(=O)c2ccc3ncccc3c2)cc1OC1CCN(CCC(C)C)CC1 [TCMDC-133975] | 32.86% |  |
| Cc1c(-c2ccc3c(c2)C(NCCCN2CCCCC2)CC3)cnc(N)c1C (stereo not drawn) [TCMDC-138320] | 53.54% |  |

| SMILES | % Inhibition | % Inhibition (% Inhibition) |
| --- | --- | --- |
| CN1CCC(C(=O)Nc2cccc(-c3cccc(-c4nc5ccc(F)cc5[nH]4)c3)c2)CC1 [TCMDC-132181] | 91.35% |  |
| CN1CCOc2ccc(Nc3nnc(-c4cccc(-c5cccnc5)c4)o3)cc2C1 [TCMDC-134278] | -13.91% |  |
| COc1ccc(CN(C)CCCc2ccc(NC(=O)c3cccc4c(=O)c5cccc(F)c5[nH]c34)cc2)cc1OC [TCMDC-131964] | 81.66% |  |
| COc1ccc2nccc([C@@H](O)CN3CCC(NC(=O)c4ccc(OC)c(N)c4)CC3)c2c1 [TCMDC-140772] | 8.441% |  |
| N#Cc1ccc(-c2nc3c(N4CCCC4)cccc3n2CCNCc2ccccc2)cc1 [TCMDC-133433] | 30.7% |  |
| Cc1cc(=O)c(-c2ccc(OCc3ccc(Cl)cc3)cc2)c(C)[nH]1 [TCMDC-137399] | 24.98% |  |
| COc1ccc2ncc(F)c(CCN3CC(O)C(CNCc4ccccc4)C3)c2n1 (stereo not drawn) [TCMDC-136498] | 50.66% |  |
| CC(=O)Nc1ccc(CN2CCC(N(C)c3ccc(NC(=O)c4cccc(C)c4)cc3)CC2)cc1 [TCMDC-134985] | -13.81% |  |
| CN1CC=C(c2c[nH]c3ccc(Sc4ccccc4)cc23)CC1 [TCMDC-138969] | 5.413% |  |
| Clc1ccc2c(NCCc3ccccc3)ccnc2c1 [TCMDC-138551] | -1.928% |  |
| O=C(N[C@@H](CC1CCCCC1)C(=O)NCCN1CCCCC1)c1ccc(O)c(-c2cccc(C(F)(F)F)c2)c1 [TCMDC-140818] | 37.36% |  |
| Cc1cccnc1Nc1nc(-c2ccccn2)cs1 [TCMDC-125846] | 115% |  |
| CC1(C)CCNc2cc(NC(=O)c3ccc(-c4ncccc4C(F)(F)F)cc3)ccc21 [TCMDC-133353] | 8.36% |  |
| Cc1ccc(NC(=O)Nc2ccc(Cl)cc2)cc1-c1ccc(C(=O)Nc2ccncc2)cc1 [TCMDC-133702] | -59.17% |  |
| COc1ccc(N2CCN(CCCCNC(=O)c3ccc(NC(=O)c4ccc(Cl)cc4)cc3)CC2)c(OC)c1 [TCMDC-138121] | -18.96% |  |
| N#Cc1ccc(Sc2nnc(-c3ccccc3Cl)n2CC2CCCCC2)cc1[N+](=O)[O-] [TCMDC-135616] | 15.71% |  |
| Cc1cc(N[C@@H](CC(C)C)C(=O)NCc2cccc(F)c2)nc(NCC2CCCCC2)n1 [TCMDC-134916] | -56.42% |  |
| CCN(CCCN1CCCCC1)c1cc(C)nc(Nc2cccc(C(F)(F)F)c2C)n1 [TCMDC-132452] | 62.42% |  |
| O=C(Nc1cccc(CN2CCCN(Cc3ccc(O)cc3)CC2)c1)c1cccc(C(F)(F)F)c1 [TCMDC-141836] | -28.76% |  |
| CC(C)COc1ccc(Cl)cc1Cc1ccc(-c2nc3ccc(Br)cc3[nH]2)o1 [TCMDC-136705] | 53.1% |  |
| COCCNCc1nc(-c2ccc3c(Nc4ccc(F)c(O)c4)ccnc3c2)cs1 [TCMDC-138411] | 27.64% |  |
| O=C(NC1CCC(N2CCC3(CC2)C(=O)NCN3c2ccccc2)CC1)c1cc2ccccc2[nH]1 (stereo not drawn) [TCMDC-132886] | 76.36% |  |
